An excerpt weighted towards active compounds, which were near 10% of everything screened.
HPGD inh: inhibitors of human 15-hydroxyprostaglandin dehydrogenase (HPGD); purified HPGD, NADH fluorescence kinetic, PGE2 substrate; Potency, µM, without a hit: top-dose activity change, negative = inhibition, usual class: inhibitors; 4.3% of 150,000 active; further: potency means the concentration at half of the fitted maximal effect
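20 nM HPGD preincubated 15 min at room temperature with compound in 50 mM Tris-HCl pH 8, 0.01% Tween 20. Started with 1 mM NAD+ and 30 uM prostaglandin E2; NADH fluorescence (360/450 nm) read 5 times over 30-s intervals, last minus first.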
ALOX12 inhib: inhibitors of human 12-lipoxygenase (ALOX12) | purified 12-hLO, xylenol orange hydroperoxide absorbance | Potency, µM (doses to about 57.1 µM), for inactives: at the highest dose activity change, negative = inhibition, most hits filed as inhibitors | P18054 | 0.12% of 150,000 active; active means well fitted inhibition curve with a large enough effect; inconclusive means small, poorly fitted or top-dose-only effect; further: potency means the concentration at half of the fitted maximal effect; nearly all actives have a fitted effect of over 55% in size
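Purified human 12hLO (150 nM final) was preincubated with compounds for 15 min at room temperature in 25 mM Hepes pH 7.0, 0.01% Triton X-100, then reacted with 40 uM arachidonic acid for 30 min. Hydroperoxide was detected with ferrous iron/xylenol orange.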
LMNA splice mod: modulators of lamin A splicing; 0.01% of 200,000 active; AID 1487; Potency, µM (titrated, usually from 46.1 µM), for the others: at the highest dose ratio change, negative = inhibition, usual class: inhibitors; HeLa LMNA splicing GFP/RFP minigene ratio, 48 h; active means well fitted inhibition curve with a large enough effect in the signal ratio, with a control signal flat, not every such curve was filed as active; inconclusive means small, poorly fitted or top-dose-only effect, or effect the other way, or a change in a side signal; the % refers to the signal ratio; further: potency means the concentration at half of the fitted maximal effect
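Read-out is the ratio of GFP to DsRed2 object intensity, acquired by 488 nm laser-scanning cytometry on HeLa lamin A-EGFP minigene reporter cells. Compound incubation 48 hrs at 37 °C in Opti-MEM with 2% FBS; DMSO 0.5% final.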
PNC assembly inh: blocks assembly of the perinucleolar compartment; PC3M PTB-GFP, PNC prevalence imaging, 16 h; active compounds read low; activity change (PNC), negative = inhibition, % at 10 µM; 3.1% of 140,000 active;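 active means readout at or below -70, meaning at least 70% loss of cells showing the perinucleolar compartment, a nuclear body marking cancer cells; inconclusive means readout between -30 and a set limit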;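 further: plate controls were DMSO wells for no effect and camptothecin positive control wells for full effect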
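PC3M cells stably expressing PTB-GFP, 750–1000 cells/well, treated 16 h at 37 °C with compound (23 nl of library stock), in duplicate. After paraformaldehyde fixation and Hoechst stain, imaged at 20x; PNC prevalence scored by image analysis.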
ALDH1A1 inh: inhibitors of human aldehyde dehydrogenase 1A1. Purified ALDH1A1, NADH fluorescence, propionaldehyde substrate. 7.3% of 220,000 active. Potency, µM (top dose mostly 75.3 µM), without a hit: top-dose activity, negative = inhibition, actives largely listed as inhibitors. P00352;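 further: potency means the concentration at half of the fitted maximal effect; plate controls were no enzyme wells and a reference inhibitor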
Target sequence (P00352 whole entry, looked up): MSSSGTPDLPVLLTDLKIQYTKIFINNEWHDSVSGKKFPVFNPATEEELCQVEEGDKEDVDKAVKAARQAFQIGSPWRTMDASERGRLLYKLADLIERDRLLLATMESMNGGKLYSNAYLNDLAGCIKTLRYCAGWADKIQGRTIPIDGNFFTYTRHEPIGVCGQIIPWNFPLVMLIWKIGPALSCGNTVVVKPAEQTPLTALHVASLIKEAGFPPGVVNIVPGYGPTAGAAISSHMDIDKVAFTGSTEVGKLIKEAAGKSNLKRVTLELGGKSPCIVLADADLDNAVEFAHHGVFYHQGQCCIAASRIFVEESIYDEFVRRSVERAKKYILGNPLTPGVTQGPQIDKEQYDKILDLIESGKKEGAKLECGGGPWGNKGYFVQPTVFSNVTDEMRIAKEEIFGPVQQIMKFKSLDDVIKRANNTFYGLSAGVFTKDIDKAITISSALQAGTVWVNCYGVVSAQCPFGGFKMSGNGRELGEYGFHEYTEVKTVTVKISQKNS
* marks the source's active call; other numbers are inactive results; ? = inconclusive; nt = not tested or not shown; [ ] = remark or other dose. Unless noted, the call rests on the fitted dose curve; in most records, active means well fitted inhibition curve with a large enough effect (not every such curve was filed as active); inconclusive means small, poorly fitted or top-dose-only effect, or another doubt; inactive means no such curve, though single readings can be large or run the other way. Unless noted, on the % scale 0 is the no-effect control and ±100 the full control effect.

SMILES	HPGD inh	ALOX12 inhib	LMNA splice mod	PNC assembly inh	ALDH1A1 inh
Cn1c(=O)cnc2cnc(Oc3ccccc3)nc21	-8%	-1%	nt	nt	?
CCCN(CCc1ccccc1)[C@H]1CCc2c(O)cccc2C1	nt	-8%	nt	nt	nt
COc1cc(C(=O)Nc2cc(C(F)(F)F)ccc2Cl)cc(OC)c1OC	3%	-7%	-7%	0	-2%
Fc1ccc(/C=N/NC(=S)Nc2cccnc2)cc1	nt	nt	-8%[9.22 µM]	nt	22µM*
CCOCC(=O)Nc1nnc(C2CCCCC2)s1	-25%	1%	-6%	6	19µM*
COC(=O)c1cc(=O)n2c(-c3ccc(OC)cc3)csc2n1	-10%	2%	-2%	20	5µM*
Fc1ccc(CNc2nc(-c3ccco3)cc(C(F)(F)F)n2)cc1	?	-19%	18%	-29	?
Cc1ccc(S(=O)(=O)N2CCN(C(=O)CC(C)C)CC2)cc1	nt	nt	5%[46 µM]	nt	-14%
CCn1c2ccccc2c2nnc(SCC(=O)N(C)C3CCS(=O)(=O)C3)nc21 (stereo unspecified)	-19%	-2%	2%	-1	?
CCCCCCn1c(C(C)NC(=O)c2ccco2)nc2ccccc21 (stereo unspecified)	-7%	0%	-10%	17	5µM*
COc1ccc(CN=Cc2c(O)[nH]c3ccccc23)cc1	nt	nt	25%[9.22 µM]	nt	-2%
Cn1c(-c2ccc3c(c2)OCO3)cnc1NCc1ccc(Cl)cc1	?	?	-17%	?	?
Cn1c(=O)[nH]c(=O)c2c1nc(Br)n2CCCSc1nc2ccccc2o1	22µM*	-2%	23%	-9	?
CCn1c(SCC(=O)Nc2ccccc2C)nc2nc3c(cc2c1=O)COC(C)(C)C3	nt	nt	nt	nt	14µM*
CCOC(=O)c1c(C)sc(-c2c(-c3ccc(OC)c(F)c3)[nH]c3c2c(=O)[nH]c(=O)n3C)c1O	nt	nt	-6%[46 µM]	nt	nt
CCOC(=O)c1sc(NC(=O)c2ccc(C)o2)nc1C	20µM*	3%	-8%	-26	-11%
O=C(Nc1ccccc1)N(CCCN1CCOCC1)Cc1ccccc1F	-4%	1%	-1%	-109*	3%
CCOc1cc(N2CCOCC2)c(OCC)cc1NC(=O)[C@H](C)N1C(=O)C2CC=CCC2C1=O (stereo partly specified)	nt	nt	8%[46 µM]	nt	-6%
COc1cccc(CNc2ncnc3c2nnn3C)c1	nt	nt	-1%[46 µM]	nt	nt
COc1ccc(OC)c(CNC(=O)c2ccccc2NC(=O)c2nsc3ccccc23)c1	nt	nt	3%[46 µM]	nt	nt
CCOc1ccccc1NS(=O)(=O)c1c(-c2ccc(C)cc2)csc1C(=O)OC	nt	nt	7%[46 µM]	nt	nt
Cc1ccc(C(=O)OC(C(=O)Nc2ccc(Cl)cc2C(F)(F)F)c2ccccc2)cc1 (stereo unspecified)	-12%	3%	-1%	20	-5%
NC(=O)CC[C@H](NC(=O)OCc1ccccc1)C(=O)OCc1ccc(Cl)cc1	-13%	-1%	6%	-93*	6%
CC(=O)c1ccc(Nc2ccc(-c3ccccc3C)nn2)cc1	nt	nt	nt	nt	7.1µM*
O=C(O)c1cccc(N2C(=O)c3cccnc3C2=O)c1	-2%	-11%	0%	-100*	0%
SMILES	HPGD inh	ALOX12 inhib	LMNA splice mod	PNC assembly inh	ALDH1A1 inh
O=C(COC(=O)/C=C/c1cccs1)Nc1nc(-c2ccccc2)cs1	-9%	-2%	-11%	-14	22µM*
c1ccc(-n2ncc3c(NCc4ccco4)ncnc32)cc1	?	-3%	-23%	31	?
Cc1cc(C)c(C#N)c(SCC(=O)c2ccccc2)n1	nt	nt	?	nt	22µM*
C=CCNC(=S)/C(=C(\[O-])c1ccc(Cl)cc1)[n+]1ccccc1	nt	nt	nt	nt	14µM*
Cc1cc(S(=O)(=O)N2CCN(c3c(C)cccc3C)CC2)ccc1F	-14%	5%	?	-8	?
COc1ccc(C)cc1NC(=O)CN(c1ccc(F)cc1)S(C)(=O)=O	6%	-4%	4%	-94*	6%
Cc1cc(F)ccc1NC(=O)C1CCCN(S(=O)(=O)c2ccc3c(c2)CCCC(=O)N3)C1 (stereo unspecified)	nt	nt	-8%[46 µM]	nt	nt
CN(CCc1ccc(Cl)c(Cl)c1)C[C@@H](O)COc1ccc(NS(C)(=O)=O)cc1	-2%	-4%	nt	nt	0%
CCN(CCCNC(=O)CN1C(=O)COc2ccccc21)c1ccccc1	1%	-3%	-3%	11	-5%
COc1ccc(C(=O)Nc2cccc(-c3cn4ccsc4n3)c2)cc1OC	nt	nt	-27%[46 µM]	nt	nt
O=C(CC(=O)NC1CCCCC1)N/N=C/c1cccc2ccccc12	?	-3%	-9%	-86*	?
CC(C)=CCC1=C(O)[C@](O)(CC=C(C)C)C(=O)C(C(=O)CC(C)C)=C1O	-14%	nt	nt	nt	-7%
Cn1c(=O)[nH]c(=O)c2c1nc(SCCN1CCCCC1)n2CCCc1ccccc1	28µM*	-10%	-2%	?	?
CCOC(=O)c1c(NC(=O)c2noc(C)c2[N+](=O)[O-])sc(C(C)=O)c1C	nt	nt	4%[46 µM]	nt	25µM*
